Measurements published in PubChem BioAssay (Tox21).
Inconclusive results are not listed. Where a call stands in place of a potency, no number is given. Active and inactive are the calls of the source. Calls come from the whole dose curve; as a rule, active = well fitted cell-killing curve with a large enough effect in the repeat runs; inconclusive = weak or mixed curves, or effect the other way; inactive = flat fitted curve, though single readings scatter.

Assay: qHTS RealTime-Glo MT Cell Viability Assay in HepG2 cells - 0 hour (AID 1224889); note: nearly all actives have a fitted effect of over 50% in size
Details: RealTime-Glo luminescence; series mostly up to 76.8 µM
Source text: U.S. Tox21 Program National Center for Advancing Translational Sciences [NCATS] NIH Chemical Genomics Center [NCGC] U.S. Environmental Protection Agency [EPA] National Institutes of Environmental Health Sciences [NIEHS] National Toxicology Program [NTP] U.S. Food and Drug Administration [FDA] Tox21 Assay Overview: Measure of cell viability is critical in the cell-base assay. Analysis of cell viability is necessary for the characterization of cell responses to cytotoxic drugs and environmental stress. A RealTime-Glo MT Cell Viability Assay to monitor cell viability in real time of continues cell culture during 40 hours of compound treatment was used to screen Tox21 10K library compounds in HepG2 cells. The RealTime-Glo MT Cell Viability Assay is a nonlytic, homogeneous, bioluminescent method to measure cell viability in real time using a simple, plate-based method. The assay involves adding NanoLuc luciferase and a cell-permeant prosubstrate to cells in culture. Viable cells reduce the proprietary prosubstrate to generate a substrate for NanoLuc luciferase. This substrate diffuses from cells into the surrounding culture medium, where it is rapidly used by the NanoLuc Enzyme to produce a luminescent signal. The signal correlates with the number of viable cells, making the assay well suited for cytotoxicity studies.
Tox21 Assay Protocol Summary: The mixture of HepG2 cell suspension and reagents were dispensed at 600cells/6 ul/well in 1536-well tissue culture treated black solid bottom plates using a Multidrop dispenser. After the assay plates were incubated at a 37 C/5% CO2 incubator for 5 hours, 23 nL of compounds dissolved in DMSO, positive and negative controls was transferred to the assay plate by a pintool work station. The plates were incubated at 37 C for 40 hours. The luminescence intensity were measured at 0h, 8h, 16h, 24h, 32h and 40h time points using ViewLux plate reader during compound treatment.
Potency is the fitted concentration of half-maximal effect.

Row | SMILES | Potency
1 | C=Cc1ccc(C=C)cc1 | inactive
2 | C[Si](C)(C)O[Si](C)(C)O[Si](C)(C)C | inactive
3 | Clc1nc2ccccc2nc1Cl | inactive
4 | CC1(COc2ccc(CC3SC(=O)NC3=O)cc2)CCCCC1 (stereo not given) | inactive
5 | O=S(=O)(O)c1cc(Cl)c(Cl)cc1Cl | inactive
6 | CCCCOC(=O)C(C)Oc1ccc(Oc2ccc(C(F)(F)F)cn2)cc1 (stereo not given) | inactive
7 | Cc1ccc(NC=O)c(C)c1 | inactive
8 | Clc1ccccc1-c1nc(-c2ccncc2)no1 | inactive
9 | CCCCCCCCCCCCSCCOCCO | inactive
10 | O=C(O)c1ccncc1 | inactive
11 | O=C1CCCN1CCO | inactive
12 | CC(=O)c1ccc(Cl)c(Cl)c1Cl | inactive
13 | O=[N+]([O-])c1cccc(I)c1 | inactive
14 | CCCCCCCCNC | inactive
15 | C/C=C1\[C@H]2C=C(C)C[C@]1(N)c1ccc(=O)[nH]c1C2 | inactive
16 | CCC1=C(C)CN(C(=O)NCCc2ccc(S(=O)(=O)NC(=O)NC3CCC(C)CC3)cc2)C1=O (stereo not given) | inactive
17 | COc1ccc(/C=C/S(=O)(=O)NC(=O)c2ccc(C)cc2Cl)cc1 | inactive
18 | CCN(CC)CC(=O)OCC(=O)[C@@]1(O)CC[C@H]2[C@@H]3CCC4=CC(=O)CC[C@]4(C)[C@H]3[C@@H](O)C[C@@]21C | 1.07 µM (active)
19 | Nc1ncnc2c1ncn2[C@@H]1O[C@H](CO)[C@@H](O)[C@H]1O | inactive
20 | OCCOc1cccc(OCCO)c1 | inactive

Row | SMILES | Potency
21 | CC(=O)Nc1ccccc1O | inactive
22 | CCOc1ccc2c(c1)C(C)CC(C)(C)N2 (stereo not given) | inactive
23 | Cc1cc(SC2=C(O)C[C@@](CCc3ccc(N)cc3)(C(C)C)OC2=O)c(C(C)(C)C)cc1CO | 19.5 µM (active)
24 | COc1ccc(CN(CCN(C)C)c2ncccn2)cc1 | inactive
25 | O=C(O)c1ccccc1-n1cc(C(=O)O)c(=O)c2cc(Nc3c(F)cc(F)cc3Cl)c(Cl)cc21 | inactive
26 | CCCC(=O)OCc1ccccc1 | inactive
27 | Cc1nc(C)c(C)nc1C | inactive
28 | CC(C)=CCC/C(C)=C/C=N/O | inactive
29 | CC(C)(C)N | inactive
30 | CCC(C(=O)O)c1ccc(N2Cc3ccccc3C2=O)cc1 (stereo not given) | inactive
31 | Sc1nc(S)nc(S)n1 | inactive
32 | CC[C@H](NC(C)C)[C@H](O)c1ccc(O)c2[nH]c(=O)ccc12 | inactive
33 | [O-][n+]1ccc(Cl)cc1 | inactive
34 | C=CC(O)CCCCC (stereo not given) | inactive
35 | CC(C(=O)O)c1ccc2c(c1)Cc1cccnc1O2 (stereo not given) | inactive
36 | C[C@]12CCC(=O)C=C1[C@@H]1C[C@@H]1[C@H]1[C@@H]3[C@@H]4C[C@@H]4[C@@]4(CCC(=O)O4)[C@@]3(C)CC[C@@H]12 | inactive
37 | CCCCCCCCC(=O)OCC(C)OC(=O)CCCCCCCC (stereo not given) | inactive
38 | C=CC(C)CCC=C(C)C (stereo not given) | inactive
39 | O=C(c1ccc(Cl)cc1)c1ccc(Cl)cc1 | inactive
40 | CC(C)=CCCC(C)C=O (stereo not given) | inactive
